The full ranking holds about 39,000 sequences; the median of “fluorescence intensity (a.u.)” is about 4,300, and the highest 2% start at about 39,000. What follows is part of a selection rich in the highest values, with near analogues and random picks from the rest.

The experiment has as its target T1, OsSMF1 (Oryza sativa, UniProt Q6ZLB0 1-436).
T1 sequence: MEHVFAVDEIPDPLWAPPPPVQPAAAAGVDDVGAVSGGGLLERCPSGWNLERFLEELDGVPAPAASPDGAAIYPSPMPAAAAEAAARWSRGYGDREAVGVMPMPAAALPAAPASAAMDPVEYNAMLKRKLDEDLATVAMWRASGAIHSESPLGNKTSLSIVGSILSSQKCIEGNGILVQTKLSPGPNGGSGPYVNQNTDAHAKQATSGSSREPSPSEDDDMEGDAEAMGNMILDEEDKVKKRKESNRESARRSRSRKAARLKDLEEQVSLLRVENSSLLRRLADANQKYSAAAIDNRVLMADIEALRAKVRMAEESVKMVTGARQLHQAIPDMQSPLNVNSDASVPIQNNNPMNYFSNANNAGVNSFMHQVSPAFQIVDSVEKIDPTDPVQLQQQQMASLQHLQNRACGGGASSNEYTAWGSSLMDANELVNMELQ
Put plainly: protein-binding microarray (RPBM); PBS, 2% BSA, 51.3 ng/ul salmon testes DNA, 50 uM zinc acetate, 200 nM TF, 25 C, 1 h; high values mean tight binding. Particulars: protein: recombinant; tags: N-terminal polyhistidine and DsRed monomer fusion (pET32a); chain copies: 2; label: CyDye5-dUTP incorporated in the synthesized complementary strand; 3' TTTTT single-stranded linker to array surface; dsDNA, one strand shown. Summed up:
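For the binding signal, per-feature fluorescence intensity was read in arbitrary units on an Axon 4000B scanner. Before scanning, a 2% BSA-blocked custom Agilent array made double-stranded with Cy5-dUTP was washed after 1 h at 25 °C with 200 nM protein and 50 µM zinc acetate. The proteins were Ni–NTA-purified transcription factors with N-terminal polyhistidine and DsRed fusions, expressed in E. coli BL21-CodonPlus.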
As for “ATTGAATATAATTGGATATAAACAGTTTAAAACTATACTCCGGAGTCACCTAGTGCAG”, the binding signal is 5510 fluorescence intensity (a.u.).
In the case of “ATACGGCACCATTTACGTGTATATGTGTCGTACATGCATACGGAGTCACCTAGTGCAG” it was 3470 fluorescence intensity (a.u.); in that of “TTACGAGACGAATCTTTTAAGACTAATTGCTCCATGATTTCGGAGTCACCTAGTGCAG”, 3280 fluorescence intensity (a.u.).
In the case of “ACCTGGTAACTGAACACAGGATGGAAACTCTGAATAATGACGGAGTCACCTAGTGCAG”, the binding signal is 3250 fluorescence intensity (a.u.).
For the sequence “CGAAGCGGTTCAGGAAGATGGAGCGGCACGTGGCTGCGACCGGAGTCACCTAGTGCAG”, the binding signal is 5240 fluorescence intensity (a.u.).
As for “GCTCGCCGGCCTCACCCTCAATACATGGTGATTCATCCGGCGGAGTCACCTAGTGCAG”, the binding signal was 3660 fluorescence intensity (a.u.).
With “GCCGCCGCCGCCGCCGCCGCCGCTGTGTGTACGACTACGACGGAGTCACCTAGTGCAG”, the binding signal is 3250 fluorescence intensity (a.u.).
As to “AAAATGGAGAGAAGAGGAAGGGACAGATGACGTGGCATCCCGGAGTCACCTAGTGCAG”, the binding signal is 48900 fluorescence intensity (a.u.).
In the case of “CGGCATTGACCTGGTCTTTGTTCCACGTGGCGCTTAGGTGCGGAGTCACCTAGTGCAG” it was 8840 fluorescence intensity (a.u.); in that of “AATGCCAAGTGGCAGCCTATGAGCGTTTGTAGCATGCCATCGGAGTCACCTAGTGCAG”, 41200 fluorescence intensity (a.u.).
In the case of “CTTTGTCTTAGTATGGTGACTGGTTGCAAATTGATTTGGTCGGAGTCACCTAGTGCAG” it was 3410 fluorescence intensity (a.u.).
In the case of “TATATAAGAGACCTCACCTCCAAGAATCTCCAGAGAGAGACGGAGTCACCTAGTGCAG” it was 22900 fluorescence intensity (a.u.).
Regarding “CTGCTGCCGTCGCAGAAGGTGCTGACATGGCCAGGGGTGGCGGAGTCACCTAGTGCAG”, the binding signal is 45300 fluorescence intensity (a.u.).
“ATTATTAAAATATATAAATATTGAATTTAATAAAATAATTCGGAGTCACCTAGTGCAG”: the binding signal is 26400 fluorescence intensity (a.u.).
In the case of “GAGGCCGGGGTCGGGGCGAGCGAGGCGAGAGGGGAGGAGGCGGAGTCACCTAGTGCAG” it was 4480 fluorescence intensity (a.u.); in that of “TAAATCGATCCTACGTCACATGACAGACTGGACCCTTGTCCGGAGTCACCTAGTGCAG”, 10900 fluorescence intensity (a.u.); in that of “GTGTGGGGATAAACAGAGGTAGAGACATGTGTCAGATGACCGGAGTCACCTAGTGCAG”, 3150 fluorescence intensity (a.u.).
In the case of “ACTATTTCTCCAGATAGTAGTAGTAACTCTTACGTCATGGCGGAGTCACCTAGTGCAG” it was 4910 fluorescence intensity (a.u.); in that of “CTTGCCGTCGAAGCGAAGGAACCGCCACCCGACGTCAGCTCGGAGTCACCTAGTGCAG”, 5050 fluorescence intensity (a.u.).
Take “GAAACTTTCCTACGCACAAACTTTCAACTTTTACGTCACACGGAGTCACCTAGTGCAG”: the binding signal was 3340 fluorescence intensity (a.u.).
For “ACAATTACTGTATTGTGCATATAAGCTGCATATCTATCACCGGAGTCACCTAGTGCAG”, the binding signal was 39900 fluorescence intensity (a.u.).
On to “ATAGGGTGAGAAAGCACCTCGTTTTCCACGCGCACGCTTCCGGAGTCACCTAGTGCAG”, for which the binding signal was 3330 fluorescence intensity (a.u.).
In the case of “GTTCAGAATGTGGTGGCGACGTAAGGTGATTTGGAAGGCGCGGAGTCACCTAGTGCAG” it was 43500 fluorescence intensity (a.u.); in that of “ACGGAGAAGTCCCGAGACCGGCGCCGCCAGGACCGCCACCCGGAGTCACCTAGTGCAG”, 44400 fluorescence intensity (a.u.).
In the case of “TGGAGGGCAGTTTCGCTGACGTGGCGGTGTTGACCTAGTGCGGAGTCACCTAGTGCAG” it was 34200 fluorescence intensity (a.u.); in that of “CAACGGCTATGAGCTGTCACACACTCACAGTAGTACTCCGCGGAGTCACCTAGTGCAG”, 3850 fluorescence intensity (a.u.).
In the case of “TACTATTAGGTATGTGGTATCCATAACCCTGACACATACCCGGAGTCACCTAGTGCAG” it was 3600 fluorescence intensity (a.u.); in that of “AGCTTTTCTTTTCTACACAAAGGGAAGGGAAAGAAGAAACCGGAGTCACCTAGTGCAG”, 37800 fluorescence intensity (a.u.).
With “TCCTTCTATATGTTTGCACTTACGTGGGCCGTATTTATGCCGGAGTCACCTAGTGCAG”, the binding signal was 9040 fluorescence intensity (a.u.).
In the case of “GCTTGCTGCTGCTGCTGCTGATAGTTTAGCTTGAGAGAGCCGGAGTCACCTAGTGCAG” it was 22700 fluorescence intensity (a.u.); in that of “TCCAAGAAAGTGACCAAGCAAATGACGCAAGTGGTGCACGCGGAGTCACCTAGTGCAG”, 40200 fluorescence intensity (a.u.).
Turning to “AATGCTGCAATTTCTCGTTGACTAGACTTCACATGCAGCTCGGAGTCACCTAGTGCAG”, the binding signal is 5400 fluorescence intensity (a.u.).
Regarding “CTAGTTTACATCTGCAATGTCATGATTTATTTATGGAATACGGAGTCACCTAGTGCAG”, the binding signal was 19500 fluorescence intensity (a.u.).
In the case of “TCTGCTGATGATCTCTCTCTCTCTCTGTTTCAAAGCTGATCGGAGTCACCTAGTGCAG” it was 44700 fluorescence intensity (a.u.); in that of “CCAAGCAAGCATACAGAGAGCAATAAAAGTATAAAACACACGGAGTCACCTAGTGCAG”, 4950 fluorescence intensity (a.u.).
In the case of “AGCTATCATGTAAGCGTCACGTCAATGCGATGCAGGGGCGCGGAGTCACCTAGTGCAG” it was 4630 fluorescence intensity (a.u.); in that of “CGGCGTGGCCGCTGCGTCACGGGCGACTGCGCCAGCGTGCCGGAGTCACCTAGTGCAG”, 5890 fluorescence intensity (a.u.).
Take “TTGCTGCAAATGACGTCGACATGTGCGTGGCATACCATGGCGGAGTCACCTAGTGCAG”: the binding signal is 15000 fluorescence intensity (a.u.).
For the sequence “CAGAAGCGTCTACATACAATAGGATTGGGGCCTGCAAATCCGGAGTCACCTAGTGCAG”, the binding signal is 55500 fluorescence intensity (a.u.).
“TACAACTACGGCCCTCCGCAGCCACAGGCGCCGCCGCCGCCGGAGTCACCTAGTGCAG”: the binding signal is 3340 fluorescence intensity (a.u.).
In the case of “ACAGGCATAGAGGCTGCTGACACACACCATCCGATCTGTCCGGAGTCACCTAGTGCAG” it was 4990 fluorescence intensity (a.u.); in that of “ACCTGTATTTGTCATTATTTAGTGGACTCTGCTTAGTTCTCGGAGTCACCTAGTGCAG”, 3390 fluorescence intensity (a.u.); in that of “AAAGGCACAGCAGGATGAAGATCTTGAAATGTTTCTTTGGCGGAGTCACCTAGTGCAG”, 6510 fluorescence intensity (a.u.).
As to “TGGCCCAACACATCAACGTTACATCACGGGCTTTAACGTTCGGAGTCACCTAGTGCAG”, the binding signal is 3290 fluorescence intensity (a.u.).
For the sequence “ATGTTTAGTTCCACGTCAAAATTGGAAGTTTGAAGAAATTCGGAGTCACCTAGTGCAG”, the binding signal was 3980 fluorescence intensity (a.u.).
As to “CTGCGCCATCCACGCCAAGCGCGTCACCATCATGCCCAAGCGGAGTCACCTAGTGCAG”, the binding signal is 6140 fluorescence intensity (a.u.).
Consider “CAACACCCAACCCCAATTGGTCGCGGTGGGTCGGACGGACCGGAGTCACCTAGTGCAG”, for which the binding signal was 34900 fluorescence intensity (a.u.).
In the case of “TTTTCATAAATGCTCCTTTGAAACAAATGATTTTACCCTACGGAGTCACCTAGTGCAG” it was 43000 fluorescence intensity (a.u.).
In the case of “ATTGGGGAGAGGAGCTGGGCGAGGCGGGGCTTGGGCTCGGCGGAGTCACCTAGTGCAG” it was 3390 fluorescence intensity (a.u.); in that of “TGGGCCCACCCCTCCACTCGCCCTCCTCTTCCCGCCACGTCGGAGTCACCTAGTGCAG”, 6190 fluorescence intensity (a.u.).
Regarding “TAAGCGCCACATCAGTGCCACGTCGGATGAAGACCGAGTCCGGAGTCACCTAGTGCAG”, the binding signal was 25000 fluorescence intensity (a.u.).
Take “CTGTAGAACTTGGACCAGCAGCATCAGCAGTAGTAGCAGGCGGAGTCACCTAGTGCAG”: the binding signal was 3140 fluorescence intensity (a.u.).
In the case of “CACTTGATGAGCTCCTCTCCATGTCCTCAAACGTACTGAACGGAGTCACCTAGTGCAG” it was 25100 fluorescence intensity (a.u.); in that of “ACTCGTGGAGCCGGTGATGACGTGCCCAAGCTAGAGACAGCGGAGTCACCTAGTGCAG”, 7230 fluorescence intensity (a.u.).
In the case of “AAAGGATGATATTTATTCGATCCTTGTTCGAATGTAGACTCGGAGTCACCTAGTGCAG” it was 55700 fluorescence intensity (a.u.).

Values taken from publication PMC7819943, “Rice protein-binding microarrays: a tool to detect cis-acting elements near promoter regions in rice”.
